Results reported in the supplement of paper PMC8728848.
The sample as a whole holds a higher share of the strongest signals than the screen did.

What was measured:
Assay in all cases: glycan array binding signal (z-score within array); higher = stronger binding
Conditions in all cases: glycan notation: IUPAC condensed, linker removed
Fuc(a1-2)Gal = target: Fuc(a1-2)Gal
How it was run: (§1)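 From the Consortium for Functional Glycomics database, 3228 arrays were curated, keeping only those whose protein sequence was available. Binding is given as a within-array Z-score averaged across arrays sharing a protein sequence and across linkers. Negative Z-scores can be read as non-binding.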

[1] = target: Fuc(a1-2)Gal(b1-3)GalNAc(b1-4)[Neu5Ac(a2-3)]Gal(b1-4)Glc
How it was run: as §1

[2] = target: Fuc(a1-2)Gal(b1-4)[Fuc(a1-3)]GlcNAc(b1-2)Man(a1-3)[Fuc(a1-2)Gal(b1-4)[Fuc(a1-3)]GlcNAc(b1-2)Man(a1-6)]Man(b1-4)GlcNAc(b1-4)[Fuc(a1-6)]GlcNAc
How it was run: as §1

[3] = target: Fuc(a1-2)Gal6S(b1-3)GlcNAc6S
How it was run: as §1

[4] = target: Fuc(a1-2)Gal6S(b1-4)Glc6S
How it was run: as §1

[5] = target: Fuc(a1-2)[GalNAc(a1-3)]Gal(b1-4)GlcNAc(b1-2)Man
How it was run: as §1

[6] = target: Fuc(a1-2)[GalNAc(a1-3)]Gal(b1-4)GlcNAc(b1-6)GalNAc
How it was run: as §1

[7] = target: Fuc(a1-3)[Gal(b1-4)]Glc6S
How it was run: as §1

[8] = target: Fuc(a1-3)[Gal3S(b1-4)]Glc
How it was run: as §1

[9] = target: Gal(a1-3)Gal(b1-3)GlcNAc(b1-3)GalNAc
How it was run: as §1

[10] = target: Gal(a1-3)[Gal(a1-4)]Gal(b1-4)GlcNAc
How it was run: as §1

[11] = target: Gal(a1-4)Gal(b1-4)GlcNAc(b1-2)Man(a1-3)[Gal(a1-4)Gal(b1-4)GlcNAc(b1-2)Man(a1-6)]Man(b1-4)GlcNAc(b1-4)GlcNAc
How it was run: as §1

[12] = target: Gal(a1-4)Gal(b1-4)GlcNAc(b1-3)Gal(b1-4)Glc
How it was run: as §1

[13] = target: Gal(b1-3)GlcNAc(b1-3)Gal(b1-4)GlcNAc(b1-2)[Gal(b1-3)GlcNAc(b1-3)Gal(b1-4)GlcNAc(b1-6)]Man(a1-6)[Gal(b1-3)GlcNAc(b1-3)Gal(b1-4)GlcNAc(b1-2)Man(a1-3)]Man(b1-4)GlcNAc(b1-4)[Fuc(a1-6)]GlcNAc
How it was run: as §1

[14] = target: Gal(b1-3)GlcNAc(b1-3)Gal(b1-4)GlcNAc(b1-3)Gal(b1-4)GlcNAc(b1-2)[Gal(b1-3)GlcNAc(b1-3)Gal(b1-4)GlcNAc(b1-3)Gal(b1-4)GlcNAc(b1-6)]Man(a1-6)[Gal(b1-3)GlcNAc(b1-3)Gal(b1-4)GlcNAc(b1-3)Gal(b1-4)GlcNAc(b1-2)Man(a1-3)]Man(b1-4)GlcNAc(b1-4)[Fuc(a1-6)]GlcNAc
How it was run: as §1

[15] = target: Gal(b1-3)GlcNAc(b1-6)Gal(b1-4)GlcNAc
How it was run: as §1

[16] = target: Gal(b1-3)[Fuc(a1-4)]GlcNAc
How it was run: as §1

[17] = target: Gal(b1-4)GlcNAc(b1-2)Man(a1-3)[Gal(b1-4)GlcNAc(b1-2)Man(a1-6)][Gal(b1-4)GlcNAc(b1-4)]Man(b1-4)GlcNAc(b1-4)[Fuc(a1-6)]GlcNAc
How it was run: as §1

[18] = target: Gal(b1-4)GlcNAc(b1-2)Man(a1-3)[Gal(b1-4)GlcNAc(b1-2)Man(a1-6)][GlcNAc(b1-4)]Man(b1-4)GlcNAc(b1-4)[Fuc(a1-6)]GlcNAc
How it was run: as §1

[19] = target: Gal(b1-4)GlcNAc(b1-2)Man(a1-6)[Man(a1-3)]Man(b1-4)GlcNAc(b1-4)GlcNAc
How it was run: as §1

[20] = target: Gal(b1-4)GlcNAc(b1-2)[Gal(b1-4)GlcNAc(b1-4)]Man(a1-3)[GlcNAc(b1-4)][Gal(b1-4)GlcNAc(b1-2)Man(a1-6)]Man(b1-4)GlcNAc(b1-4)GlcNAc
How it was run: as §1

[21] = target: Gal(b1-4)GlcNAc(b1-3)Gal(b1-4)GlcNAc(b1-3)Gal(b1-4)GlcNAc(b1-3)Gal(b1-4)GlcNAc(b1-2)Man(a1-3)[Gal(b1-4)GlcNAc(b1-3)Gal(b1-4)GlcNAc(b1-3)Gal(b1-4)GlcNAc(b1-3)Gal(b1-4)GlcNAc(b1-2)Man(a1-6)]Man(b1-4)GlcNAc(b1-4)GlcNAc
How it was run: as §1

[22] = target: Gal(b1-4)GlcNAc(b1-3)Gal(b1-4)GlcNAc(b1-3)Gal(b1-4)GlcNAc(b1-3)Gal(b1-4)GlcNAc(b1-2)Man(a1-3)[Gal(b1-4)GlcNAc(b1-3)Gal(b1-4)GlcNAc(b1-3)Gal(b1-4)GlcNAc(b1-3)Gal(b1-4)GlcNAc(b1-2)Man(a1-6)]Man(b1-4)GlcNAc(b1-4)[Fuc(a1-6)]GlcNAc
How it was run: as §1

[23] = target: Gal(b1-4)GlcNAc(b1-3)[Fuc(a1-3)GlcNAc(b1-6)]Gal(b1-4)Glc
How it was run: as §1

[24] = target: Gal3S(b1-3)[Fuc(a1-4)]GlcNAc
How it was run: as §1

Gal3S(b1-4)GlcNAc = target: Gal3S(b1-4)GlcNAc
How it was run: as §1

[25] = target: Gal3S(b1-4)[Fuc(a1-3)]GlcNAc
How it was run: as §1

Gal6S(b1-4)GlcNAc = target: Gal6S(b1-4)GlcNAc
How it was run: as §1

GalNAc(a1-3)GalNAc = target: GalNAc(a1-3)GalNAc
How it was run: as §1

[26] = target: GalNAc(b1-4)GlcNAc(b1-2)Man(a1-3)[GalNAc(b1-4)GlcNAc(b1-2)Man(a1-6)]Man(b1-4)GlcNAc(b1-4)GlcNAc
How it was run: as §1

B1: PX14343F-bfa-562-20-562 (Bacteroides fragilis) (protein)
chain: CDDFLDSFPQDTVTNENFWKSKEDADKVLVDIYASLLPKDAIFFDEAMSDNAYLVWDWWGGAQQVANGSYTTSGEIPTNRWNGSYEVIRKCWFLLEGIEKIEDISEQDKNKIIGETYFMLAYNYYVLTSYFGDVPLVTKTLAIPESKQLVRTPKAEVVDYAINKLKEAAVMLEGLSQEKGRVTADACRFLIARMYLYNGDYSNVLETVKLLEGKYQLYREGDTPYEDLFSGVAENSCEVILSVVCDKRVGEIYTSHGGNGIMLLKGITGEDPYRGVTPSGSLVDAYPMADGRLIHEAGSSYDPKKPYEGRDPRFYQSIVYPTGQIKYLDVETGTVKERLYDPEDPTTVPEHQYNYSQPSATGYMWNKYIDYSVYAMNSVWDCTNDIIVFRYADVLLMKAEALLQTKGESAKEEVCNLIDQLRDRCSCGRVHRENYNSKDELMELLKNERRIELANEGLRYMDLIRWKDAEKNTIVTGVGLTGQMYGAYMRKDGVGKDDKTVDVDNTPRRYIETRYFNASKGYLFPIPQKERDLNPNLTQNPNW
- glycan array binding signal (z-score) (Fuc(a1-2)Gal): -0.039
- glycan array binding signal (z-score) [1]: 0.115
- glycan array binding signal (z-score) [2]: -0.43
- glycan array binding signal (z-score) [3]: 1.48
- glycan array binding signal (z-score) [4]: 0.012
- glycan array binding signal (z-score) [5]: 0.033
- glycan array binding signal (z-score) [6]: -0.301
- glycan array binding signal (z-score) [7]: -0.078
- glycan array binding signal (z-score) [8]: -0.368
- glycan array binding signal (z-score) [9]: -0.716
- glycan array binding signal (z-score) [10]: 3.69
- glycan array binding signal (z-score) [11]: 1.42
- glycan array binding signal (z-score) [12]: -0.481
- glycan array binding signal (z-score) [13]: 1.83
- glycan array binding signal (z-score) [14]: 1.38
- glycan array binding signal (z-score) [15]: -0.369
- glycan array binding signal (z-score) [16]: -0.027
- glycan array binding signal (z-score) [17]: -0.394
- glycan array binding signal (z-score) [18]: -0.937
- glycan array binding signal (z-score) [19]: 0.332
- glycan array binding signal (z-score) [20]: 0.08
- glycan array binding signal (z-score) [21]: 0.79
- glycan array binding signal (z-score) [22]: -0.007
- glycan array binding signal (z-score) [23]: 1.78
- glycan array binding signal (z-score) [24]: -0.53
- glycan array binding signal (z-score) (Gal3S(b1-4)GlcNAc): 0.086
- glycan array binding signal (z-score) [25]: 0.472
- glycan array binding signal (z-score) (Gal6S(b1-4)GlcNAc): 0.658
- glycan array binding signal (z-score) (GalNAc(a1-3)GalNAc): 0.306
- glycan array binding signal (z-score) [26]: 2.1
